An excerpt weighted towards active compounds, which were near 3% of everything screened.
p53null 39C kill = selectivity test: cytotoxicity in p53 null cells, nonpermissive temperature | H1299 p53-null (neo) cells, 39C, ATPlite viability, 24 h | Potency, µM (top dose mostly 46.1 µM), for inactives: top-dose activity, negative = cell killing, hits mostly cytotoxic | hit rate 0.97% among 55,000 | AID 904;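 note: 0% = DMSO only and -100% = full killing by 100 µM tamoxifen; nearly all actives have a fitted effect of over 50% in size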
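Temperature-shift cytotoxicity format: compound titrations on p53-null or A138V-expressing H1299 cells held 24 hr at 39C, cell ATP then measured, AC50 from Hill model.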
p53null 32C kill = selectivity test: cytotoxicity in p53 null cells, permissive temperature; H1299-neo p53 null cells, ATP luminescence, 24 h, 32C; Potency, µM (series often up to 46.1 µM), without a hit: at the top dose activity change, negative = cytotoxicity, actives largely listed as cytotoxic; hit rate 0.62% among 55,000; AID 903;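 note: 0% = DMSO only and -100% = full killing by 100 µM tamoxifen; nearly all actives have a fitted effect of over 55% in size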
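Cytotoxicity: H1299-neo (no p53), 32C, 24 h treatment. Concentrations up to 46 uM. Readout cellular ATP, luminescence. Normalization to DMSO basal and tamoxifen 100 uM maximal kill.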
S16 viability = cytotoxicity in S16 Pmp22-F2sN Schwann cells; S16 Pmp22-F2sN Schwann cells viability, CellTiter-Glo, 24 h; Potency, µM (series often up to 57.5 µM), without a hit: at the highest dose activity change, negative = cytotoxicity, hits mostly cytotoxic; hit rate 0.48% among 43,000; AID 1508642; note: nearly all actives have a fitted effect of over 65% in size
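Rat S16 Schwann reporter line, 24 h treatment with library compounds delivered at 23 nL per well. Cell viability by CellTiter-Glo luminescence.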
pS6 MEF inh = reduces mTORC1 signaling in Tsc2 and p53 null MEF cells | Tsc2-/- p53-/- MEF, phospho-rpS6 immunofluorescence/PI, 24 h | Potency, µM (doses to about 38.3 µM), without a hit: at the highest dose activity change, negative = inhibition, most hits filed as inhibitors | hit rate 0.78% among 44,000;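 note: plate controls were DMSO for no effect and rapamycin for full effect; nearly all actives have a fitted effect of over 50% in size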
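Tsc2-/-, p53-/- MEFs (empty-vector stable line) in DMEM + 10% FBS were treated with compounds 24 h at 37 degree Celsius, fixed, and immunostained for phospho-rpS6 (Alexa-488) with propidium iodide counterstain. Laser-scanning cytometry gave % positive cells, normalized against 7.5 nM rapamycin and DMSO.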
PMP22 txn = modulates PMP22 transcription in S16 Schwann cells; S16 Pmp22-F2sN Schwann cells (luciferase reporters placed in the Pmp22 gene), FLuc/NLuc coincidence luminescence, 24 h; Potency, µM (highest dose often 57.5 µM), inactives show at the highest dose activity change, negative = inhibition, most hits filed as inhibitors; hit rate 2% among 43,000; AID 1508649; active = clear falling dose curves in both reporters; inconclusive = both reporters move, but less clearly or upward; inactive = either reporter flat; the % is the NLuc reporter signal
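Reporter cells (S16 Pmp22-F2sN, 500–1,000 per well) exposed to compounds for 24 h, 37C, 5% CO2; lysis with FLuc read after 10 min, then Stop&Glo and NLuc read after 10 min.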
SKOV3 invasion = ovarian cancer metastasis inhibition, 3D TME model. SKOV3ip1-GFP adhesion/invasion on 3D omental model, fluorescence. Potency, µM (highest dose often 45.8 µM), inactives show top-dose activity change, negative = inhibition, most hits filed as inhibitors. hit rate 0.1% among 46,000. AID 1963576;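 note: plate controls were DMSO wells for no effect and tomatine positive control wells for full effect; nearly all actives have a fitted effect of over 65% in size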
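Adhesion/invasion was scored as fixed GFP-labeled SKOV3ip1 cell counts (488/509 nm), normalized to DMSO and tomatine controls. Cancer cells in serum-free medium, with four compound doses (0.36-46 umol/L), sat 2 hr at RT then 16 hr at 37 C on a 48 hr fibroblast/mesothelial/ECM culture.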
* hit, by the source's call; [ ] = another dose, or the depositor's remark. Unless noted, calls come from the whole dose curve; as a rule, active = well fitted curve in the direction sought with a large enough effect; inconclusive = small, poorly fitted or top-dose-only effect, or another doubt; inactive = no such curve, though single readings can be large; an effect the other way counts as inactive or inconclusive. Unless noted, % is set by controls: 0 for no effect and ±100 for the full control effect; potency is the fitted concentration of half-maximal effect.

Results for COc1ccc(NC(=O)CSc2nc(-c3cccs3)cc(C(F)(F)F)n2)cc1OC ?
p53null 39C kill: 17%; p53null 32C kill: -28%; S16 viability: inconclusive; pS6 MEF inh: -14%; PMP22 txn: 4.2µM*; SKOV3 invasion: 2%

How did Cc1cccc2c1-c1sc(C(=O)NCCCN3CCN(c4ccccc4F)CC3)cc1CO2 do in these assays?
p53null 39C kill: inconclusive; p53null 32C kill: -12%; S16 viability: inconclusive; pS6 MEF inh: -25%; PMP22 txn: inconclusive; SKOV3 invasion: inconclusive

How did CCc1ccc(OCC(=O)Nc2ccc3oc(-c4ccc(OC)cc4)nc3c2)cc1 do in these assays?
p53null 39C kill: -9%; p53null 32C kill: -5%; S16 viability: 17%; pS6 MEF inh: 13µM*; PMP22 txn: -10%; SKOV3 invasion: -2%

What do the screens show for `COc1ccccc1-c1cccc(-c2c(O)c3cc(C#N)c(Cl)cc3[nH]c2=O)c1`?
SKOV3 invasion: 6%[92.2 µM]

How did O=C(Nc1cc2cc[nH]c2cn1)c1ccccc1 do in these assays?
SKOV3 invasion: 7%

How did CCSc1ncc(Cl)c(C(=O)Nc2ccc(S(=O)(=O)N(C)c3ccccc3)cc2)n1 do in these assays?
p53null 39C kill: 8%; p53null 32C kill: 0%; S16 viability: -23%; pS6 MEF inh: -3%; PMP22 txn: inconclusive; SKOV3 invasion: inactive

Results for CCCN1C(=O)C(O)(CC(=O)c2ccc(CC)cc2)c2ccccc21 (centres undefined) ?
p53null 39C kill: 27%; p53null 32C kill: 11%; S16 viability: -25%; pS6 MEF inh: 15µM*; PMP22 txn: 6%; SKOV3 invasion: 9%

What do the screens show for `CCOC(=O)c1ccc(N2C(=O)c3n[nH]c(C)c3C2c2cccc(Br)c2)cc1` (centres undefined)?
p53null 39C kill: inconclusive; p53null 32C kill: 17%; S16 viability: inconclusive; pS6 MEF inh: 16µM*; PMP22 txn: inconclusive; SKOV3 invasion: -5%

What do the screens show for `CCOc1cc(C2CC(=O)Nc3cc4c(cc32)OCCO4)ccc1O` (centres undefined)?
p53null 39C kill: -8%; p53null 32C kill: 8%; S16 viability: inconclusive; pS6 MEF inh: -1%; PMP22 txn: -30%; SKOV3 invasion: -2%

How did Cc1ccc(C)c(CN2CCC(CNC(=O)Nc3ccc(Br)cc3F)CC2)c1 do in these assays?
p53null 39C kill: inconclusive; p53null 32C kill: -1%; S16 viability: 28µM*; pS6 MEF inh: inconclusive; PMP22 txn: inconclusive; SKOV3 invasion: inconclusive

What do the screens show for `CCc1ccc(-c2[nH]nc3nc(-c4cc(OC)ccc4OC)cc(C(=O)O)c23)cc1`?
p53null 39C kill: 4µM*; p53null 32C kill: 10µM*; S16 viability: -1%; pS6 MEF inh: inconclusive; PMP22 txn: 9%; SKOV3 invasion: -16%

How did CCOC(=O)c1[nH]c2ccccc2c1NC(=O)c1cc(Cl)ccc1Cl do in these assays?
p53null 39C kill: inconclusive; p53null 32C kill: -28%; S16 viability: -2%; pS6 MEF inh: -29%; PMP22 txn: inconclusive; SKOV3 invasion: inactive

Results for COc1ccc(N(Cc2ccccc2)C(=O)c2nc(S(C)(=O)=O)ncc2Cl)cc1 ?
p53null 39C kill: 11µM*; p53null 32C kill: 13µM*; S16 viability: 4.5µM*; pS6 MEF inh: 2.1µM*; PMP22 txn: 1.8µM*; SKOV3 invasion: inconclusive

Results for C[C@@]1(c2cc(-c3cncnc3)c(F)cc2F)CCSC(N)=N1 ?
SKOV3 invasion: 11%

What do the screens show for `COc1ccc(Nc2c3c(nc4nncn24)CCC3)cc1Cl`?
p53null 39C kill: -13%; p53null 32C kill: 12%; S16 viability: -18%; pS6 MEF inh: -13%; PMP22 txn: inconclusive; SKOV3 invasion: -13%
